# HP1b chromo inh: HTS for Inhibitors of HP1-beta Chromodomain Interactions with Methylated Histone Tails | Chromobox protein homolog 1 (Homo sapiens), P83916 | AlphaScreen HP1-beta / biotin-H3K9me3 peptide binding | Potency, µM (doses to about 114 µM), for the others: at the highest dose activity change, negative = inhibition, hits mostly inhibitors | actives 0.56% (n = 390,000) | AID 540317, 2011; note: nearly all actives have a fitted effect of over 70% in size
# Target sequence (P83916 whole entry, looked up): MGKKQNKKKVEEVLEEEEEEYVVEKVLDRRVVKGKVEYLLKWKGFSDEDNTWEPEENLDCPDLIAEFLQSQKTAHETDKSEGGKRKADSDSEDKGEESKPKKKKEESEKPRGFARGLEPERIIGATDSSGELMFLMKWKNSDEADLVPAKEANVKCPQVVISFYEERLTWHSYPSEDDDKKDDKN
#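 AlphaScreen: HP1-beta (50 nM) preformed 30 min with biotin-H3(1-18)K9me3 peptide (50 nM) in PBS pH 7.4, 0.01% Tween-20. Compound added for 30 min at RT, then streptavidin donor/nickel chelate acceptor beads (10 ug/mL) for 30 min.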
# JMJD2A Tudor: qHTS Assay for Inhibitors of JMJD2A-Tudor Domain; Lysine-specific demethylase 4A (Homo sapiens), O75164; AlphaScreen JMJD2A-Tudor / H3K4me3 peptide binding; Potency, µM (top dose mostly 114 µM), without a hit: top-dose activity change, negative = inhibition, most hits filed as inhibitors; actives 4.4% (n = 390,000); AID 504339, 2011; note: % is set by controls: 0 for no effect and ±100 for the full control effect; nearly all actives have a fitted effect of over 50% in size
# BAZ2B block: qHTS Assay for Inhibitors of BAZ2B; AlphaScreen BAZ2B-H3K14Ac peptide displacement; Potency, µM (series often up to 114 µM), inactives show at the top dose activity change, negative = inhibition, usual class: inhibitors; actives 4.4% (n = 360,000); AID 504333, 2011; note: % is set by controls: 0 for no effect and ±100 for the full control effect; nearly all actives have a fitted effect of over 60% in size
#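 AlphaScreen displacement: compounds (up to 110uM) incubated 30 min at room temperature with a preformed 50 nM BAZ2B/50 nM biotinylated H3K14Ac peptide complex in PBS pH 7.4 with Tween-20. Donor and acceptor beads at 10 ug/mL final added, 20 min light-protected before reading.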
# G9a inh: qHTS Assay for Inhibitors of Histone Lysine Methyltransferase G9a; G9a H3K9 monomethylation, AlphaScreen, 2 h; Potency, µM (series often up to 102 µM), for the others: at the top dose activity, negative = inhibition, actives largely listed as inhibitors; actives 8.8% (n = 350,000); note: % is set by controls: 0 for no effect and ±100 for the full control effect; nearly all actives have a fitted effect of over 75% in size
# Target sequence (Q96KQ7 913-1193 limits assumed): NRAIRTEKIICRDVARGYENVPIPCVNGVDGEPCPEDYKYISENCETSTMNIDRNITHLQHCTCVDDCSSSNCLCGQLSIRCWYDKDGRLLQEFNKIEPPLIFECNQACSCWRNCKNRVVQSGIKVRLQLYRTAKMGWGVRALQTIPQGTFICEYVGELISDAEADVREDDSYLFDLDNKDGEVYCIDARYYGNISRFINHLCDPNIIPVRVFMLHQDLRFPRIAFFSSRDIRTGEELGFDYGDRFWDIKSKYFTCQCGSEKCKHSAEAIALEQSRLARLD
#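 Quantitative HTS format: methyltransferase activity on a biotin-tagged H3K9 peptide is measured by AlphaScreen, using a rabbit anti-monomethyl-H3K9 antibody with streptavidin donor and anti-IgG acceptor beads. Final levels are 20 nM enzyme, 500 nM peptide, 20 uM SAM; 2 h RT.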
# TDP1 inh: qHTS Assay for Inhibitors of Tyrosyl-DNA Phosphodiesterase (TDP1). Potency, µM (series often up to 130 µM), inactives show at the highest dose activity change, negative = inhibition, actives largely listed as inhibitors. recombinant TDP1, AlphaScreen DNA substrate cleavage. AID 485290, 2010. actives 0.28% (n = 350,000); note: % is set by controls: 0 for no effect and ±100 for the full control effect; nearly all actives have a fitted effect of over 40% in size
#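 Compounds were preincubated with Tdp1 (1 nM final) for 15 min at room temperature before substrate (15 nM final) started a 5 min reaction; beads (10 ug/ml final) were then added for 10 min before AlphaScreen detection.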
# Sfp inh: qHTS Assay for Inhibitors of Bacillus subtilis Sfp phosphopantetheinyl transferase (PPTase) | 4'-phosphopantetheinyl transferase ffp (Bacillus subtilis), Q9F4F7 | Biochemical Sfp PPTase activity, qHTS | Potency, µM, inactives show largest response in the series, negative = inhibition, usual class: inhibitors | actives 3.5% (n = 310,000);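 note: the enzyme is Sfp with the accession as filed and its product quenches rhodamine fluorescence; 0% = enzyme reaction without inhibitor and -100% = no enzyme wells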
#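 After 15 min at room temperature with compound, 15 nM Sfp received 5 uM rhodamine-CoA plus 12.5 uM BHQ-2-ybbR (50 mM Hepes pH 7.6, 10 mM MgCl2). Rate came from the fluorescence difference over 30 min, ex 525/em 598 nm.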
# * hit, by the source's call; ? = inconclusive; nt = no result shown; ! = a repeat was not active; [ ] = remark or other dose. This is a sample that favours compounds with a hit; in the whole collection about 12% have one here. Calls come from the whole dose curve; as a rule, active = well fitted curve in the direction sought with a large enough effect; inconclusive = small, poorly fitted or top-dose-only effect, or another doubt; inactive = no such curve, though single readings can be large; an effect the other way counts as inactive or inconclusive. Potency is the fitted concentration of half-maximal effect.
SMILES,HP1b chromo inh,JMJD2A Tudor,BAZ2B block,G9a inh,TDP1 inh,Sfp inh
CCCCNC(=S)N1CCn2cccc2C1c1ccccc1 (centres undefined),7.2%,-24.0%,nt,56.2µM*,6.9%,7.3%
CCCN(C(=O)COC(=O)c1cc(CC)c(C)s1)c1c(N)n(Cc2ccccc2)c(=O)[nH]c1=O,-3.3%,-32.4%,?,50.1µM*,2.4%[0.505 µM],nt
COc1ccc(N2CCN(C(c3cccs3)C(C)NC(=O)c3ccco3)CC2)cc1 (centres undefined),-14.7%,?,?,3.55µM*,1.0%[56.1 µM],-2.4%
Cc1ccc2c(N)c(C(=O)N(c3ccccc3)c3ccccc3)sc2n1,35.1%,-5.3%,-12.9%,14.1µM*,-0.1%[56.1 µM],?
COc1ccc(CCNC(=O)Cn2c(=O)nc(-c3ccccc3)c3cc(Cl)ccc32)cc1OC,22.2%,4.3%,-13.1%,-1.0%[12.7 µM],1.2%,nt
O=C(CN1CCN(Cc2ccccc2)CC1)N1CCCc2ccccc21,?,4.47µM*,20µM*,?,nt,?
NC(N)=Nc1nc(-c2ccccc2)c2cc(F)ccc2n1,24.5%,-11.6%,-16.0%,?,9.3%,-19.2%
CN(Cc1ccccc1)S(=O)(=O)c1cn(C)cn1,-0.1%,-8.3%,2.6%,8.1%,0.0%,4.1%
Cc1ccn2c(Nc3ccccc3)c(-c3c[nH]c4ccccc34)nc2c1,?,22.4µM*,10µM*,8.91µM*,9.1%,nt
CN(C)S(=O)(=O)c1cccc(NC(=O)c2ccc3nccnc3c2)c1,14.2%,2.8%,24.3%,20.1%,-2.8%,-15.6%
CCN(C(=O)COc1cccc2cccnc12)C1CCS(=O)(=O)C1 (centres undefined),-12.1%,-27.5%,50.1µM*,?,-4.8%,-26.2%
CC1=C(C(=O)N2CCOCC2)C(c2ccc(C)cc2)NC(=S)N1 (centres undefined),31.9%,-16.0%,-2.2%,39.8µM*,-5.5%,50.1µM*
O=C(NC1(C(F)(F)F)NC(=O)N(Cc2ccco2)C1=O)c1cccnc1 (centres undefined),33.7%,-9.1%,11.1%,39.8µM*,2.1%,?
COc1ccc2cc(C)c3nnc(SCC(=O)Nc4cc(OC)c(OC)cc4C(=O)O)n3c2c1,15.8%,-24.5%,-22.2%,39.8µM*,0.6%,-13.5%
O=C(Nc1nccs1)C1CC(=O)N(CCc2ccccc2)C1 (centres undefined),17.8%,-6.2%,-4.5%,-5.1%,-3.5%,nt
CC(C)c1ccc(NC(=O)C(Cc2ccccc2)NS(=O)(=O)c2ccc3c(c2)CCC(=O)N3)cc1 (centres undefined),37.2%,-26.9%,-12.4%,3.1%[59 µM],5.8%,nt
Cn1c(=O)cc(Nc2ccccc2)c2c(=O)n(-c3ccccc3)c(=O)n(-c3ccccc3)c21,16.8%,-21.4%,-25.2%,?,2.6%,0.2%
COc1cc(/C=C2\SC(=S)N(C(Cc3ccccc3)C(=O)O)C2=O)ccc1O (centres undefined),?,-32.3%,35.5µM*,nt,2.7%,?
O=C1OC(c2ccc3c(c2)OCO3)=N/C1=C\c1ccc(C(=O)O)cc1,4.4%,-19.7%,-22.2%,39.8µM*,nt,7.6%
Clc1ccccc1OCCCCn1ccnc1,11.1%,-23.2%,-3.7%,4.2%[59 µM],7.8%,10.0%
COc1ccc(/C=C\c2cc(OC)c(OC)cc2CC[N+](C)(C)C)cc1OC,2.4%,-24.1%,-27.8%,12.6µM*,2.9%,1.4%
Cn1ccnc1SCC(=O)c1ccc(OC(F)F)cc1,-4.5%,-10.2%,-3.7%,?,nt,9.6%
Cc1oc2c(cc(NS(=O)(=O)c3ccc(C(C)C)cc3)c3ccccc32)c1C(=O)O,-13.7%,?,50.1µM*!,50.1µM*!,-2.9%,-7.5%
COc1ccc(C)cc1NC(=O)C1CCCN1S(=O)(=O)c1ccccc1F (centres undefined),42.3%,4.4%,11.4%,8.91µM*,-0.5%,nt
O=C(O)CSc1ncnc2sc3c(c12)CCC3,36.2%,-23.6%,50.1µM*,-17.1%,nt,14.3%
SMILES,HP1b chromo inh,JMJD2A Tudor,BAZ2B block,G9a inh,TDP1 inh,Sfp inh
NS(=O)(=O)c1ccc(NC2=CC(c3ccc([N+](=O)[O-])cc3)N(c3ccc(S(N)(=O)=O)cc3)C2=O)cc1 (centres undefined),2.0%,-32.1%,?,22.4µM*,2.6%,11.2µM*
O=C(Nc1c2c(nn1-c1ccc(Cl)cc1)CS(=O)(=O)C2)c1cccc(F)c1,16.8%,-18.7%,-1.5%,-11.7%[59 µM],5.2%,nt
CCn1c2ccccc2c2cc(NC(=O)c3coc(=O)c(Br)c3)ccc21,nt,nt,-10.7%,7.08µM*,1.3%,1.7%
Cc1cc(N2CCOCC2)ccc1/C=C1\NC(=O)N(Cc2ccccc2F)C1=O,4.9%,-28.0%,-12.3%,13.9%[59 µM],2.5%,18.3%
CN(C)C(=S)NC1CCS(=O)(=O)C1 (centres undefined),43.0%,-7.5%[11.4 µM],-13.0%,3.7%,-5.0%,17.5%
Cc1ccccc1NC(=O)Cn1nnc2sc3c(c2c1=O)CC(C)(C)OC3,-3.2%,-15.5%,-4.0%,23.8%,-2.8%,4.2%
Cc1ccc(C(=O)Nc2nnc(CC(=O)N/N=C/c3ccncc3)s2)cc1,22.6%,?,?,35.5µM*,0.5%,-23.7%
CN1CCN(NC(=S)Nc2ccc(OC(F)F)cc2)CC1,31.9%,?,nt,-3.8%,8.0%,56.2µM*
Nc1ccc(C2(c3ccc(N)cc3)OC(=O)c3ccccc32)cc1,-2.3%,35.5µM*,-27.5%,9.3%,nt,3.9%
CCOc1cc(-c2ccc(OC(=O)c3ccc(OC)cc3)c(OC)c2)cc(=O)c2c(C)oc(C)c12,-7.5%,?,?,15.8µM*,4.9%,nt
Oc1ccc(C2Nc3cccc4cccc(c34)N2)c(O)c1,17.8µM*,79.4µM*,?,44.7µM*,5.9%,-19.8%
CCOCCc1nn2c(=O)cc(CSCC(=O)Nc3ccccc3)nc2s1,45.9%,4.7%,7.5%,9.9%,3.9%,3.2%
CSc1ccc(/C=N\Nc2nncn2N)cc1,32.4%,-18.3%,-8.4%,?,nt,79.4µM*
COC(=O)CCCC[C@H]1SC[C@H]2NC(=O)N[C@]21O,nt,nt,0.891µM*,2.24µM*,9.3%,39.8µM*
